The structures appear in SMILES notation. Records with an inconclusive call do not appear. Activity calls are given as the source filed them. The calls were made as follows, unless noted: active = hit-call score of the fitted dose curve at least 0.9, where 1 is the maximum; inactive = score below 0.9.

The nature of assay [1]: ATG_NFI_CIS: Attagene CIS-FACTORIAL HepG2 Assay for human Nuclear Factor I (NFI) (AID 2282989). To be noted: HepG2 cis-regulatory reporter, NFI response element transcription; actives raise or lower the signal. The method in brief:
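Reporter transcripts were measured by RT-PCR with fluorescent primer extension and capillary electrophoresis 24 h post-treatment. HepG2 cells carried transiently transfected cis-regulated reporter constructs reporting endogenous factor activity; gain or loss fitted against DMSO baseline.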

For assay [2], the target named is Myc proto-oncogene protein (Homo sapiens) (UniProt P01106). The assay is described as follows: ATG_Myc_CIS: Attagene CIS-FACTORIAL HepG2 Assay for human Myelocytomatosis (Myc) Proto-Oncogene Transcription Factor (AID 2282990). To be noted: HepG2, Attagene cis-reporter transcription factor activity; actives raise or lower the signal. The method in brief:
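Read-out: fluorescent reporter mRNA fragments resolved by capillary electrophoresis after RT-PCR. Human HepG2 liver cells carried transfected cis-element reporter units and were dosed for 24 h. Gain or loss of signal fitted relative to DMSO baseline.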

Assay [3] can be described thus: ATG_NRF2_ARE_CIS: Attagene CIS-FACTORIAL HepG2 Assay for human Nuclear Factor Erythroid 2 Related Factor 2 (NFR2) response to Antioxidant Response Elements (ARE) (AID 2282992).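 As to AC50: reporter mRNA level measured by RT-PCR and capillary electrophoresis fluorescence.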 To be noted: HepG2 Attagene ARE/NRF2 reporter, transcription factor activity; actives raise or lower the signal. The method in brief:
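Cis-factorial assay: transfected HepG2 reporter library, 24 h dosing, mRNA readout via RT-PCR/CE; DMSO-referenced bidirectional analysis.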

The nature of assay [4]: ATG_Oct_MLP_CIS: Attagene CIS-FACTORIAL HepG2 Assay for human Octamer-Binding Transcription Factor (Oct) (AID 2282993). To be noted: HepG2 Attagene cis-factorial Oct reporter, mRNA; actives raise or lower the signal. The method in brief: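 Readout is reporter transcript level from RT-PCR with fluorescent primer extension and capillary electrophoresis, fitted in both directions against DMSO. Transfected HepG2 reporter units report endogenous factor activity after 24 h dosing.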

For assay [5], the target named is Cellular tumor antigen p53 (Homo sapiens) (UniProt P04637). The assay can be described thus: ATG_p53_CIS: Attagene CIS-FACTORIAL HepG2 Assay for human p53 Transcription Factor (AID 2282994). The settings on record: HepG2 p53 cis-element reporter, Attagene mRNA; actives raise or lower the signal. The method in brief:
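Using HepG2 hepatoma cells carrying cis-acting multiplexed reporters, mRNA induction is detected after a 24 h exposure. Gain- and loss-of-signal responses are fitted relative to DMSO-treated cells.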

In assay [6] the target is human Peroxisome Proliferator-activated Receptor alpha (PPARa), PPARA (gene 5465) (UniProt Q07869). The assay is described as follows: ATG_PPARa_TRANS: Attagene TRANS-FACTORIAL HepG2 Assay for human Peroxisome Proliferator-activated Receptor alpha (PPARa) (AID 2283001; active = hit-call score of the fitted dose curve at least 0.9, where 1 is the maximum;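 as to AC50: potency for gain of reporter signal over DMSO so agonist or activator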). The method in brief:
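HepG2 cells transiently transfected with multiplexed GAL4-UAS reporters driven by exogenous chimeric NR-Gal4 proteins; reporter mRNA measured after 24 h dosing. Read-out by RT-PCR, 6-FAM labelling, HpaI digestion and capillary electrophoresis; gain of signal versus DMSO.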

Assay [7] deals with Peroxisome proliferator-activated receptor gamma (Homo sapiens) (UniProt P37231). The assay is described as follows: ATG_PPARg_TRANS: Attagene TRANS-FACTORIAL HepG2 Assay for human Peroxisome Proliferator-activated Receptor-gamma (PPARg) (AID 2283007; active = hit-call score of the fitted dose curve at least 0.9, where 1 is the maximum). The method in brief:
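Liver-derived HepG2 cells expressing an exogenous NR-Gal4 chimera alongside GAL4-UAS reporter genes; 24 h exposure. Fluorescence of reporter RT-PCR products, separated by capillary electrophoresis, gives mRNA induction relative to DMSO.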

For assay [8], the target named is human Peroxisome Proliferator-activated Receptor delta (PPARd), PPARD (gene 5467) (UniProt Q03181). The assay is described as follows: ATG_PPARd_TRANS: Attagene TRANS-FACTORIAL HepG2 Assay for human Peroxisome Proliferator-activated Receptor delta (PPARd) (AID 2283002; active = hit-call score of the fitted dose curve at least 0.9, where 1 is the maximum). The method in brief:
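Read-out: reporter mRNA induction, quantified by fluorescent RT-PCR products resolved by capillary electrophoresis. Human HepG2 liver cells carried transiently transfected Gal4-UAS reporter constructs with chimeric NR-Gal4 fusions. Cells were dosed for 24 h; DMSO served as baseline.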

Assay [9] concerns the target Nuclear receptor subfamily 1 group I member 2 (Homo sapiens) (UniProt O75469). The assay can be described thus: ATG_PXR_TRANS: Attagene TRANS-FACTORIAL HepG2 Assay for human Pregnane X Receptor (PXR) (AID 2283008; active = hit-call score of the fitted dose curve at least 0.9, where 1 is the maximum). The method in brief: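 Fluorescence intensity of FAM-labelled, HpaI-digested reporter amplicons, separated by capillary electrophoresis, quantifies induction. HepG2 cells with PXR-Gal4 trans-reporter system were exposed 24 h; DMSO defines baseline.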

Assay [10] has as its target human Retinoic Acid Receptor beta (RARb), RARB (gene 5915) (UniProt P10826). The assay can be described thus: ATG_RARb_TRANS: Attagene TRANS-FACTORIAL HepG2 Assay for human Retinoic Acid Receptor beta (AID 2283004; active = hit-call score of the fitted dose curve at least 0.9, where 1 is the maximum). The method in brief:
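HepG2 cells were transiently transfected with GAL4-UAS reporter units that report activity of exogenous chimeric NR-Gal4 proteins, then exposed to compound for 24 h. Reporter mRNA was quantified by RT-PCR with capillary electrophoresis fluorescence, as gain of signal over DMSO.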

In assay [11] the target is Retinoic acid receptor alpha (Homo sapiens) (UniProt P10276). The assay can be described thus: ATG_RARa_TRANS: Attagene TRANS-FACTORIAL HepG2 Assay for human Retinoic Acid Receptor alpha (RARa) (AID 2283005; active = hit-call score of the fitted dose curve at least 0.9, where 1 is the maximum). The method in brief: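 HepG2 transiently transfected with multiplex GAL4-UAS reporter units including a human RARa–GAL4 chimera; 24 h compound exposure. Reporter mRNA quantified by RT-PCR, 6-FAM labeling and capillary electrophoresis; gain of signal versus DMSO.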

The target in assay [12] is human Retinoic Acid Receptor gamma (RARg), RARG (gene 5916) (UniProt P13631). The assay is described as follows: ATG_RARg_TRANS: Attagene TRANS-FACTORIAL HepG2 Assay for human Retinoic Acid Receptor gamma (RARg) (AID 2283009; active = hit-call score of the fitted dose curve at least 0.9, where 1 is the maximum). The method in brief: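 HepG2 transiently transfected with GAL4-UAS reporter units and chimeric NR-Gal4 constructs; 24 h compound exposure. Reporter mRNA quantified by RT-PCR, FAM labeling, HpaI digestion and capillary electrophoresis; gain-of-signal versus DMSO.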

Assay [13] addresses human RAR-related Orphan Receptor beta (RORb), RORB (gene 6096) (UniProt Q92753). The assay can be described thus: ATG_RORb_TRANS: Attagene TRANS-FACTORIAL HepG2 Assay for human RAR-related Orphan Receptor beta (RORb) (AID 2283010; active = hit-call score of the fitted dose curve at least 0.9, where 1 is the maximum). The method in brief:
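HepG2 cells transiently transfected with GAL4-UAS reporter units expressing chimeric NR-Gal4 protein; reporter mRNA measured 24 h after dosing by RT-PCR, 6-FAM labelling and capillary electrophoresis. Gain-of-signal fitted relative to DMSO baseline.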

human Retinoic Acid Receptor gamma (RARg), RARG (gene 5916), sequence (P13631 whole entry, looked up, the tested form may be a part): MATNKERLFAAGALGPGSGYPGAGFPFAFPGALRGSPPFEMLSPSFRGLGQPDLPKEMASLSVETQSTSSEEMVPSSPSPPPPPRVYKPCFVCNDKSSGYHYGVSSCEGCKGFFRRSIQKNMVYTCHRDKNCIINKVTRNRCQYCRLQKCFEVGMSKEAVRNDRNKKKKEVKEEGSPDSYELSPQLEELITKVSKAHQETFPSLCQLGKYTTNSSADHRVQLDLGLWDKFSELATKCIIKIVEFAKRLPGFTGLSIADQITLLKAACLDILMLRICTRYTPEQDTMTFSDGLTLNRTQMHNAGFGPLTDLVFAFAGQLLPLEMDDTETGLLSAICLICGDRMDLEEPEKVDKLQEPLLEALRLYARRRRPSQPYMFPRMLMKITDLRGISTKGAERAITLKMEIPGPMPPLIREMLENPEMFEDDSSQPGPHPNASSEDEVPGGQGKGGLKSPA
Peroxisome proliferator-activated receptor gamma (Homo sapiens), sequence (P37231 whole entry, looked up, the tested form may be a part): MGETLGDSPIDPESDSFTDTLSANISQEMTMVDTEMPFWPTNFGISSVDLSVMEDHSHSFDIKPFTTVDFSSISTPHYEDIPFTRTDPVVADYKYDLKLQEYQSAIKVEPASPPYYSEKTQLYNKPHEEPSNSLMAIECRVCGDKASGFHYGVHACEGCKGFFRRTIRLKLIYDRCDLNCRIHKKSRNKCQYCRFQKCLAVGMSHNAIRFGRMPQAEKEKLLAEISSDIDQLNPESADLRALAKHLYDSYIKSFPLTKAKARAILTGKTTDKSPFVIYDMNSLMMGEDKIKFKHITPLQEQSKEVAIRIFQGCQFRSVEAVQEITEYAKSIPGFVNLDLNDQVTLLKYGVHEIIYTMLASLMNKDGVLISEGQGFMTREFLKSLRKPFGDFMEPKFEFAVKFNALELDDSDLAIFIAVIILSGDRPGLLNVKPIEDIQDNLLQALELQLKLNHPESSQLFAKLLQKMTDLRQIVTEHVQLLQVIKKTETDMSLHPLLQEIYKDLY
Retinoic acid receptor alpha (Homo sapiens), sequence (P10276 whole entry, looked up, the tested form may be a part): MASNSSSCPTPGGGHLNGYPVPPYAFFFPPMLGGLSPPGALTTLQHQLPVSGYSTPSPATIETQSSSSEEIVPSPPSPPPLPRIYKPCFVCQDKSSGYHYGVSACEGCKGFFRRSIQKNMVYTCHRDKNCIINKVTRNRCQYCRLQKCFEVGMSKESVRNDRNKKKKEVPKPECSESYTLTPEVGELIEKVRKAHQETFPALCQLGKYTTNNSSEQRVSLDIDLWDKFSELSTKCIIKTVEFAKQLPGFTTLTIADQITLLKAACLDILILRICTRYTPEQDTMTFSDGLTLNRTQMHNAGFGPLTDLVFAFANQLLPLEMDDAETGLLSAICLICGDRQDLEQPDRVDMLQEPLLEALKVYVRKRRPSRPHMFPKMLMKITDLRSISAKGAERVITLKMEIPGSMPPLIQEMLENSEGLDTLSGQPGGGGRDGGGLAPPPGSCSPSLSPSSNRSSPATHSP
Cellular tumor antigen p53 (Homo sapiens), sequence (P04637 whole entry, looked up): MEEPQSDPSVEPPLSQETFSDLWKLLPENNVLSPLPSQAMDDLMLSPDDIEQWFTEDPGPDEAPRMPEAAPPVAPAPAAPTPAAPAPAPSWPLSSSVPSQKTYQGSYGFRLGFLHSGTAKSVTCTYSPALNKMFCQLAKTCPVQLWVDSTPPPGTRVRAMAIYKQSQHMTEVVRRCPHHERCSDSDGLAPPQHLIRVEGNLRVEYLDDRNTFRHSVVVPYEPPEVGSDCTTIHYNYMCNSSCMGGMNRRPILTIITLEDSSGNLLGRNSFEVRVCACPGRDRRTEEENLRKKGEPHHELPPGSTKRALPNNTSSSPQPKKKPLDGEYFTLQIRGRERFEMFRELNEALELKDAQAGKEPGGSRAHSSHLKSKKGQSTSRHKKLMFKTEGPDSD
human RAR-related Orphan Receptor beta (RORb), RORB (gene 6096), sequence (Q92753 whole entry, looked up, the tested form may be a part): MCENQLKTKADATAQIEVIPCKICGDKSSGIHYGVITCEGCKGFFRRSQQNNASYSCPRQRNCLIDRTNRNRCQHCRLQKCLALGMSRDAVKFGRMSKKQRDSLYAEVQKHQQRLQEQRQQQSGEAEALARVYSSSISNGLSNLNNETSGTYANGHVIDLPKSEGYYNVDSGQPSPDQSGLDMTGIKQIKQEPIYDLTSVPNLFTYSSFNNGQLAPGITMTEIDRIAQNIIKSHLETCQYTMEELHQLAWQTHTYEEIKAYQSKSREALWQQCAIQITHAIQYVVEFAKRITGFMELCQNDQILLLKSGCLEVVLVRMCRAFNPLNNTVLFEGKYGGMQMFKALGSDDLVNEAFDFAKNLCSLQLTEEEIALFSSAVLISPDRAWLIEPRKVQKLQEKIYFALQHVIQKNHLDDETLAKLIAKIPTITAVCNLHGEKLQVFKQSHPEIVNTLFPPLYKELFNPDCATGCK
Myc proto-oncogene protein (Homo sapiens), sequence (P01106 whole entry, looked up, the tested form may be a part): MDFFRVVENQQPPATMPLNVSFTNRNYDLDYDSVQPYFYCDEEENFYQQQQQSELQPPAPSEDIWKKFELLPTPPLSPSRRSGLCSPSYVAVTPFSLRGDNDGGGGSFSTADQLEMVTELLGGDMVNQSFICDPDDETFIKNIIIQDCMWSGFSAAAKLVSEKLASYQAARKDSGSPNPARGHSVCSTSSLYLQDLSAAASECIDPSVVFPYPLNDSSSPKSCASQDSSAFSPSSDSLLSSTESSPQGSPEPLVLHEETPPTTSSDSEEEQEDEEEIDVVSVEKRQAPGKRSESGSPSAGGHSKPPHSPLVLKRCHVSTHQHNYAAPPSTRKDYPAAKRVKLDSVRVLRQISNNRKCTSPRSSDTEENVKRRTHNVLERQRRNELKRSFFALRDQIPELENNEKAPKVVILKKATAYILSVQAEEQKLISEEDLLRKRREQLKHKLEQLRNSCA
human Peroxisome Proliferator-activated Receptor alpha (PPARa), PPARA (gene 5465), sequence (Q07869 whole entry, looked up, the tested form may be a part): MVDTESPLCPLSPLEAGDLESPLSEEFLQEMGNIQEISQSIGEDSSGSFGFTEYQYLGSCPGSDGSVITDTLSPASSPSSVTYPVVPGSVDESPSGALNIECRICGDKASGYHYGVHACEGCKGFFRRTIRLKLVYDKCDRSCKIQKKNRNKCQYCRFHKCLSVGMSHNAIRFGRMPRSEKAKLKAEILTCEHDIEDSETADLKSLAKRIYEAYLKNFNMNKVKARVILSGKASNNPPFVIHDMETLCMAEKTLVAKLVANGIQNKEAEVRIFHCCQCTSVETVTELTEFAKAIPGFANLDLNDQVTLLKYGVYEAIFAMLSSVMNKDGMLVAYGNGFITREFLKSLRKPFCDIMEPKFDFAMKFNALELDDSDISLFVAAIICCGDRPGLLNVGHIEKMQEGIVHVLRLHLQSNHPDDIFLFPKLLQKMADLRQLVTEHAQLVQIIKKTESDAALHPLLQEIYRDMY
human Retinoic Acid Receptor beta (RARb), RARB (gene 5915), sequence (P10826 whole entry, looked up, the tested form may be a part): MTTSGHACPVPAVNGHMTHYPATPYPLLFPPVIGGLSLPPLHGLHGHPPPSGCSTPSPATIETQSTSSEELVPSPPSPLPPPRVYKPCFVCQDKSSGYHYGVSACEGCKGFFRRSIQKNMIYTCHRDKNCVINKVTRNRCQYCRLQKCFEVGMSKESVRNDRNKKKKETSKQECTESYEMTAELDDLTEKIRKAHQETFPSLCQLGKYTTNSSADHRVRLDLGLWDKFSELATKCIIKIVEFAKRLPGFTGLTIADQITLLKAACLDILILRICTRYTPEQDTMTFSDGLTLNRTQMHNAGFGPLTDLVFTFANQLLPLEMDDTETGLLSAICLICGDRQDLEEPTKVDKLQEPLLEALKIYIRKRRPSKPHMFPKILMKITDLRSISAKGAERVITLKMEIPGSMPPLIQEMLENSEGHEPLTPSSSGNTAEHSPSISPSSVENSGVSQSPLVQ
Nuclear receptor subfamily 1 group I member 2 (Homo sapiens), sequence (O75469 whole entry, looked up, the tested form may be a part): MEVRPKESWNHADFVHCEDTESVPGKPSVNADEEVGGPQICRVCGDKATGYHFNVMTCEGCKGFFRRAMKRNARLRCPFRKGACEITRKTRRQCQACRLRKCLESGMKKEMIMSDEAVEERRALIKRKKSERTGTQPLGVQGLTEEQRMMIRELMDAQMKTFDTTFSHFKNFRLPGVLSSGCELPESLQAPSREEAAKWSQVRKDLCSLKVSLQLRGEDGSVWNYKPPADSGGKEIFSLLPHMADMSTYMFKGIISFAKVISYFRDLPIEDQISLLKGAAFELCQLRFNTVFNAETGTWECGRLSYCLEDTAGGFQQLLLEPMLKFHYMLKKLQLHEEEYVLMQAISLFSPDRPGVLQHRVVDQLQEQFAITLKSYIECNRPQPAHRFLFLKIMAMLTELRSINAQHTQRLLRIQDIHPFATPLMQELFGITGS
human Peroxisome Proliferator-activated Receptor delta (PPARd), PPARD (gene 5467), sequence (Q03181 whole entry, looked up, the tested form may be a part): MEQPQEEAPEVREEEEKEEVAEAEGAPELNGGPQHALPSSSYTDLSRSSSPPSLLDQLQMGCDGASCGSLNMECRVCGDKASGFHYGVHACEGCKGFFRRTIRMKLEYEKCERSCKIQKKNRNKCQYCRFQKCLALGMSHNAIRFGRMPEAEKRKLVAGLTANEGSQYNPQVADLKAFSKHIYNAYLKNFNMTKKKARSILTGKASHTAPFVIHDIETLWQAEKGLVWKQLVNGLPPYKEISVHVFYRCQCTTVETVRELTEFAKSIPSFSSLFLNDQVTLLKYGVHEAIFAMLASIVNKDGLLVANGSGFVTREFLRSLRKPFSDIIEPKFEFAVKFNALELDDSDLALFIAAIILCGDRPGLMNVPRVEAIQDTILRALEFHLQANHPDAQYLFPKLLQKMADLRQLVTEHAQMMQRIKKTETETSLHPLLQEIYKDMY

Take `Cc1cccc(OCCOc2cccc(C)c2)c1`: the molecule was classed as inactive in [1], in [2], in [4], in assay [5] and in assay [6]. For the same molecule, the AC50 in assay [3] is 26.7 µM (active); in [7], 25.7 µM (active).

As for `COCCOCCOCCOCCOC`, the result in assay [1], in assay [2], in [3], in assay [4], in assay [5] and in assay [6] was inactive. Further, the result in assay [8] and in [9] was inactive.

Take `CCCCC/C=C\CCC=O`: the result in assay [1], in [2], in assay [3], in assay [4], in assay [5] and in [6] was inactive. In addition, the result in assay [9] was inactive. The AC50 in assay [7] was 53.6 µM (active).

With `Nc1cccc(C(F)(F)F)c1`, the molecule was called inactive in assay [1], in assay [2], in assay [3], in assay [4], in assay [5] and in [6]. Moreover, the result in assay [10], in assay [7] and in assay [9] was inactive.

For the molecule `O=C1CCCCCCCCCCC(=O)OCCO1`, the call in [1], in assay [2], in assay [3], in assay [4], in [5] and in assay [6] was inactive. Further, the call in assay [10], in [11], in [7], in assay [9], in [12] and in assay [13] was inactive.

As for `CCCCCCOC(=O)C(C)CC` (centres undefined), the molecule was called inactive in assay [1], in assay [2], in assay [3], in assay [4], in assay [5] and in [8]. For the same molecule, the outcome in assay [13] was inactive.

For the molecule `COC(F)(F)C(F)(C(F)(F)F)C(F)(F)F`, the molecule was classed as inactive in assay [1], in assay [2], in assay [3], in assay [4], in assay [5] and in [6]. Further, the call in [10] and in assay [13] was inactive.

Turning to `O=C1c2cccc(O)c2C(=O)c2c(O)cc(CO)cc21`, the call in assay [1], in assay [2], in assay [4], in assay [5], in assay [6] and in assay [10] was inactive. For the same molecule, the outcome in [11] and in [12] was inactive. In addition, the AC50 in [3] was 6.09 µM (active); in [7] it was 50.3 µM (active); in assay [9], 5.78 µM (active).

On to `[Cl][In]([Cl])[Cl]`, for which the outcome in [1], in assay [2], in assay [4], in assay [5], in assay [6] and in [8] was inactive. The result in assay [11], in [9], in assay [12] and in [13] was inactive. Also, the half-maximal activity concentration (AC50) in [3] is 17.6 µM (active).

Regarding `C=CC(C)(C)C`, the outcome in assay [1], in [2], in assay [3], in assay [4], in [5] and in [6] was inactive. Also, the call in assay [8], in assay [7] and in assay [9] was inactive.

Consider `O=c1c2ccccc2nnn1CCl`, for which the call in assay [1], in assay [2], in assay [3], in [4], in assay [5] and in assay [8] was inactive. Further, the molecule was classed as inactive in assay [11] and in [7]. Moreover, the AC50 in assay [9] is 5.33 µM (active).

For the molecule `CCCCCCCCO[C@@H]1O[C@H](CO)[C@@H](O)[C@H](O)[C@H]1O`, the molecule was called inactive in assay [1], in [2], in assay [3], in assay [4], in assay [5] and in assay [6]. Also, the result in [8], in assay [7] and in assay [9] was inactive.

As to `[Cl][Bi]([Cl])([c]1ccccc1)([c]1ccccc1)[c]1ccccc1`, the outcome in [1], in assay [2] and in assay [4] was inactive. Moreover, the AC50 is 0.999 µM (active) in assay [3], 6.07 µM (active) in assay [5], 5.11 µM (active) in [6] and 1.17 µM (active) in assay [7].

Consider `COc1ccc([C@@H]2CC(=O)c3c(O)cc(O[C@@H]4O[C@H](CO[C@@H]5O[C@@H](C)[C@H](O)[C@@H](O)[C@H]5O)[C@@H](O)[C@H](O)[C@H]4O)cc3O2)cc1OC`, for which the molecule was classed as inactive in [1], in assay [2], in [3], in assay [4], in assay [5] and in assay [6]. The outcome in [7], in [9] and in assay [12] was inactive.

`CC(=O)Nc1ccc2c(c1)Cc1cc(NC(C)=O)ccc1-2`: the call in [1], in assay [2], in [3], in assay [4], in assay [5] and in assay [8] was inactive.

With `COc1cc(NC(=O)CC(C)=O)c(OC)cc1Cl`, the outcome in assay [1], in assay [2], in [3], in assay [4], in [5] and in [6] was inactive. Also, the result in assay [9], in [12] and in assay [13] was inactive.

The record behind these values is PubChem BioAssay (EPA / NIEHS).
